# In PubChem BioAssay AID1159580 (chemical genetic matrix, 2015):
# About 2,000 (36%) of roughly 5,500 compounds were called active. Another 18% or so got no clear call; they are omitted. Some of the results follow. Unmarked numbers belong to inactive results. Cut-off read from the data, not from the text of the source: active = normalized growth mostly below about 0.91 (no sharp cut-off); inconclusive = no clear call, values can overlap the other calls; inactive = mostly above about 0.92.
# Assay: chemical genetic growth profiling, strain panel (AID 1159580);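 note: tested at 20 µM; growth read once vehicle control cultures reached saturation at 30 °C; 1 = growth at the plate median or of vehicle wells; lower values mean less growth of the strain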
# Conditions: S. cerevisiae deletion strains, growth OD
# [1] = locus YAR019C, strain CDC15, active compounds read low
# [2] = locus YBL105C, strain PKC1, active compounds read low
# [3] = locus YBR135W, strain CKS1, active compounds read low
# [4] = locus YBR136W, strain MEC1, active compounds read low
# [5] = locus YBR160W, strain CDC28, active compounds read low
# [6] = locus YDL017W, strain CDC7, active compounds read low
# [7] = locus YDL028C, strain MPS1, active compounds read low
# [8] = locus YDL101C, strain DUN1, active compounds read low
# [9] = locus YDL108W, strain KIN28, active compounds read low
# [10] = locus YDL132W, strain cdc53, active compounds read low
# [11] = locus YDL214C, strain PRR2, active compounds read low
# [12] = locus YDR052C, strain DBF4, active compounds read low
# [13] = locus YDR226W, strain ADK1, active compounds read low
# [14] = locus YDR477W, strain SNF1, active compounds read low
# [15] = locus YER123W, strain YCK3, active compounds read low
# [16] = locus YER133W, strain GLC7, active compounds read low
# [17] = locus YFL009W, strain cdc4, active compounds read low
# [18] = locus YFL029C, strain CAK1, active compounds read low
# [19] = locus YFR003C, strain YPI1, active compounds read low
# [20] = locus YFR019W, strain FAB1, active compounds read low
# [21] = locus YFR028C, strain CDC14, active compounds read low
# [22] = locus YGR040W, strain KSS1, active compounds read low
# [23] = locus YGR052W, strain FMP48, active compounds read low
# [24] = locus YGR092W, strain DBF2, active compounds read low
# [25] = locus YHR030C, strain SLT2, active compounds read low
# [26] = locus YHR079C, strain IRE1, active compounds read low
# [27] = locus YHR082C, strain KSP1, active compounds read low
# [28] = locus YHR205W, strain SCH9, active compounds read low
# [29] = locus YIL147C, strain SLN1, active compounds read low
# [30] = locus YJL095W, strain BCK1, active compounds read low
# [31] = locus YJL157C, strain FAR1, active compounds read low
# [32] = locus YJR016C, strain ILV3, active compounds read low
# [33] = locus YJR066W, strain TOR1 (second series), active compounds read low
# [34] = locus YJR066W, strain TOR1, active compounds read low
# [35] = locus YKL048C, strain ELM1, active compounds read low
# [36] = locus YKL067W, strain YNK1, active compounds read low
# [37] = locus YKL101W, strain HSL1, active compounds read low
# [38] = locus YKL193C, strain SDS22, active compounds read low
# [39] = locus YKL203C, strain TOR2, active compounds read low
# [40] = locus YLR113W, strain HOG1, active compounds read low
# [41] = locus YLR133W, strain CKI1, active compounds read low
# [42] = locus YLR403W, strain SFP1, active compounds read low
# [43] = locus YML070W, strain DAK1, active compounds read low
# [44] = locus YMR001C, strain CDC5, active compounds read low
# [45] = locus YMR205C, strain PFK2 (second series), active compounds read low
# [46] = locus YMR277W, strain FCP1, active compounds read low
# [47] = locus YNL006W, strain LST8, active compounds read low
# [48] = locus YNL020C, strain ARK1, active compounds read low
# [49] = locus YNL161W, strain CBK1, active compounds read low
# [50] = locus YNL183C, strain NPR1, active compounds read low
# [51] = locus YNL207W, strain RIO2, active compounds read low
# [52] = locus YNL222W, strain SSU72, active compounds read low
# [53] = locus YNL307C, strain MCK1 (second series), active compounds read low
# [54] = locus YOL078W, strain AVO1, active compounds read low
# [55] = locus YOL136C, strain PFK27, active compounds read low
# [56] = locus YOR061W, strain CKA2, active compounds read low
# [57] = locus YOR119C, strain RIO1, active compounds read low
# [58] = locus YOR231W, strain MKK1, active compounds read low
# [59] = locus YOR329C, strain SCD5, active compounds read low
# [60] = locus YPL031C, strain PHO85, active compounds read low
# [61] = locus YPL153C, strain RAD53, active compounds read low
# [62] = locus YPL204W, strain HRR25, active compounds read low
# [63] = locus YPL209C, strain IPL1, active compounds read low
# [64] = locus YPL256C, strain CLN2, active compounds read low
# [65] = locus YPR025C, strain CCL1, active compounds read low
# [66] = locus YPR111W, strain DBF20, active compounds read low
# [67] = strain NNK1, active compounds read low
# [68] = strain TSCII, active compounds read low
structure (smiles),measurement,setting,value
COc1ccc(OC)c2nc3c(nc12)C(=O)c1ccccc1-3,normalized growth,[1],0.97
same,normalized growth,[2],0.969
same,normalized growth,[3],0.974
same,normalized growth,[4],0.974
same,normalized growth,[5],0.974
same,normalized growth,[6],0.968
same,normalized growth,[7],0.984
same,normalized growth,[8],0.953
same,normalized growth,[9],0.972
same,normalized growth,[10],0.972
same,normalized growth,[11],0.997
same,normalized growth,[12],0.971
same,normalized growth,"locus YDR054C, strain cdc34, active compounds read low",0.957
same,normalized growth,[13],0.979
same,normalized growth,[14],0.971
same,normalized growth,[15],0.942
same,normalized growth,[16],0.988
same,normalized growth,[17],0.978
same,normalized growth,[18],0.969
same,normalized growth,[19],0.974
same,normalized growth,[20],0.974
same,normalized growth,[21],0.981
same,normalized growth,[22],0.973
same,normalized growth,[23],1
same,normalized growth,[24],0.837
same,normalized growth,[25],0.914
same,normalized growth,[26],0.863
same,normalized growth,[27],1.05
same,normalized growth,[28],0.965
same,normalized growth,[29],0.979
same,normalized growth,[30],0.91
same,normalized growth,"locus YJL128C, strain PBS2, active compounds read low",0.956
same,normalized growth,[31],0.958
same,normalized growth,[32],0.977
same,normalized growth,[33],0.947
same,normalized growth,[34],1
same,normalized growth,[35],0.953
same,normalized growth,[36],0.989
same,normalized growth,[37],0.985
same,normalized growth,[38],0.975
same,normalized growth,[39],1
same,normalized growth,[40],0.899
same,normalized growth,[41],0.967
same,normalized growth,[42],0.932
same,normalized growth,[43],0.979
same,normalized growth,[44],0.971
same,normalized growth,[45],0.996
same,normalized growth,[46],0.976
same,normalized growth,[47],0.973
same,normalized growth,[48],0.94
same,normalized growth,[49],0.958
same,normalized growth,[50],0.99
same,normalized growth,[51],0.971
same,normalized growth,[52],0.974
same,normalized growth,[53],0.945
same,normalized growth,[54],0.975
same,normalized growth,[55],0.958
same,normalized growth,[56],0.938
same,normalized growth,[57],1.05
same,normalized growth,[58],0.902
same,normalized growth,[59],0.966
same,normalized growth,[60],0.935
same,normalized growth,[61],0.929
same,normalized growth,[62],0.94
same,normalized growth,[63],0.96
same,normalized growth,[64],0.902
same,normalized growth,[65],0.979
same,normalized growth,"locus YPR106W, strain ISR1, active compounds read low",0.98
same,normalized growth,[66],0.968
same,normalized growth,[67],0.98
same,normalized growth,[68],0.968
Cc1ccc2nc3c(nc2c1)-c1ccccc1C3=O,normalized growth,[1],0.916
same,normalized growth,[2],0.925
same,normalized growth,[3],0.929
same,normalized growth,[4],0.93
same,normalized growth,[5],0.931
same,normalized growth,[6],0.926
same,normalized growth,[7],0.937
same,normalized growth,[8],0.716 (active)
same,normalized growth,[9],0.938
same,normalized growth,[10],0.932
same,normalized growth,[11],0.247 (active)
same,normalized growth,[12],0.861 (active)
same,normalized growth,[13],0.958
same,normalized growth,[14],0.279 (active)
same,normalized growth,[15],0.217 (active)
same,normalized growth,[16],0.339 (active)
same,normalized growth,[17],0.925
same,normalized growth,[18],0.9
same,normalized growth,[19],0.927
same,normalized growth,[20],0.281 (active)
same,normalized growth,[21],0.922
same,normalized growth,[22],0.3 (active)
same,normalized growth,[23],0.255 (active)
same,normalized growth,[24],0.15 (active)
same,normalized growth,[25],0.208 (active)
same,normalized growth,[26],0.209 (active)
same,normalized growth,[27],0.261 (active)
same,normalized growth,[28],0.391 (active)
same,normalized growth,[29],0.935
same,normalized growth,[30],0.227 (active)
same,normalized growth,[31],0.21 (active)
same,normalized growth,[32],0.935
same,normalized growth,[33],0.259 (active)
same,normalized growth,[34],0.225 (active)
same,normalized growth,[35],0.309 (active)
same,normalized growth,[36],0.235 (active)
same,normalized growth,[37],0.264 (active)
same,normalized growth,[38],0.919
same,normalized growth,[39],0.275 (active)
same,normalized growth,[40],0.288 (active)
same,normalized growth,[41],0.224 (active)
same,normalized growth,[42],0.181 (active)
same,normalized growth,[43],0.243 (active)
same,normalized growth,[44],0.908
same,normalized growth,[45],0.261 (active)
same,normalized growth,[46],0.922
same,normalized growth,[47],0.929
same,normalized growth,[48],0.196 (active)
same,normalized growth,[49],0.903
same,normalized growth,[50],0.259 (active)
same,normalized growth,[51],0.909
same,normalized growth,[52],0.923
same,normalized growth,[53],0.199 (active)
same,normalized growth,[54],0.903
same,normalized growth,[55],0.226 (active)
same,normalized growth,[56],0.205 (active)
same,normalized growth,[57],0.29 (active)
same,normalized growth,[58],0.246 (active)
same,normalized growth,[59],0.92
same,normalized growth,[60],0.278 (active)
same,normalized growth,[61],0.265 (active)
same,normalized growth,[62],0.263 (active)
same,normalized growth,[63],0.92
same,normalized growth,[64],0.277 (active)
same,normalized growth,[65],0.929
same,normalized growth,[66],0.886
same,normalized growth,[67],0.8 (active)
same,normalized growth,[68],0.874 (active)
